Pf Dd2 inh: Plasmodium falciparum Dd2 growth inhibition; 120,000 compounds, 4.3% hits; Potency, µM (doses to about 28.9 µM), for the others: at the top dose activity, negative = inhibition, usual class: inhibitors; P. falciparum Dd2 growth, SYBR Green, 72 h; active = well fitted inhibition curve with a large enough effect;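 note: plate controls were DMSO vehicle for no effect and reference drug for full effect; nearly all actives have a fitted effect of over 65% in size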
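Readout: SYBR Green fluorescence, 485 nm excitation, 535 nm emission, after ~16 h lysis at 37C. Before that, Dd2-infected red cells (2.5% hematocrit) grew 72 h with compound, 29 uM top final concentration.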
* marks the source's active call; other numbers are inactive results; i = inactive; [ ] = another dose, or the depositor's remark. Shown is part of a subset that was picked to be rich in hits. Potency is the fitted concentration of half-maximal effect.

SMILES	Pf Dd2 inh
O=C(NCc1cc(F)ccc1F)C1Cn2cccc2C(=O)N1Cc1ccccc1 (stereo not drawn)	-12%
O=C(CSc1nc2ccccc2nc1Cc1ccccc1)N1CCN(c2ccccc2)CC1	44%
Cc1ccccc1-c1nc(N2CCOCC2)cc2c1CN(CC1CC1)C2=O	-24%[44.1 µM]
CC(C)N1CCN(C(=O)CCC[C@@H]2[C@H]3CCCN4CCC[C@@H](CN2C(=O)c2ccccc2)[C@@H]34)CC1	-21%
O=C1CC2(CCN(Cc3ccccc3)CC2)Oc2ccccc2N1	-19%
COCc1noc(C2CCCCCN2C(=O)NCc2ccc(F)cc2)n1 (stereo not drawn)	28%
C#CCNC(=O)C1CCc2nnc(CNC(=O)NC(C)C)n21 (stereo not drawn)	24%
CC1CCN(C[C@H]2CN3CC[C@H]2C[C@@H]3CNC(=O)Nc2ccsc2)CC1	i
CN(Cc1nccn1Cc1ccccc1)C(=O)CCc1ccc2c(c1)OCO2	-10%
Cc1cccc(C)c1NC(=O)CSc1nc(-c2ccccc2)nc2c1Cc1c(CO)cnc(C)c1O2	12%
CCOc1cccc(CNC(=O)CN2CC3CC(C2)[C@H]2CCCC(=O)N2C3)c1 (stereo partly drawn)	-22%
Cc1cccc(NC(c2cccc(Cl)c2)c2ccc3cccnc3c2O)n1 (stereo not drawn)	2.5µM*
CN1CC(=O)N(C2CCCNC2)Cc2c1ncnc2N1CCCN(Cc2ccccc2)CC1 (stereo not drawn)	-7%
COc1ccc(Nc2c(-c3cc(Br)ccc3O)nc3ncccn23)cc1OC	1.3µM*
Cc1nc(-c2ccc(F)cc2)cc([C@H]2CN3CC[C@H]2C[C@@H]3CNC(=O)Nc2cccc(C#N)c2)n1	-13%
CCOc1cccc(CNC(=O)CC2CCOCC2)c1	15%
O=C(NC1CC(=O)N(c2cccc(F)c2)C1)c1ccc(S(=O)(=O)N2CCOCC2)cc1 (stereo not drawn)	40%
Cc1nc(-c2cccs2)cc([C@H]2CN3CC[C@H]2C[C@@H]3CNC(=O)N2CCOCC2)n1	i
CC(C)Oc1cc(F)cc(-c2cc(NCCO)ncn2)c1	-22%
COc1ccc(CN2CC3(CCN(C(=O)Cc4cccc(OC)c4)CC3)C2=O)cc1	-23%
Cc1nn(-c2ccc(F)cc2)c(C)c1CN1CCCn2nc(CO)cc2C1	4%
Cn1cc(-c2ccccc2F)c2nc(COc3ccccc3)cn2c1=O	i
O=C1NCN(Cc2ccc(Cl)cc2)C12CCN(Cc1ccncc1)CC2	i
CCOc1ccccc1CN1CCC2(CCN(C(=O)C3CCCC3)CC2)Oc2ccccc21	-17%
CC(C)C(=O)N1Cc2ccccc2CC2(CCCCN2Cc2cccnc2)C1 (stereo not drawn)	13µM*
SMILES	Pf Dd2 inh
COc1ccc(CNC(=O)C(C)n2ccc3cc(S(=O)(=O)N4CCCC4)ccc32)cc1OC (stereo not drawn)	i
Cc1cccc(-n2c(-c3ccco3)nc3c(cnn3-c3ccccc3C)c2=O)c1	i
COc1cccc(CN2CCc3nc(N4CCN(c5ncccn5)CC4)ncc3C2)c1	11µM*
Cc1c(-c2ccc(Cl)cc2)c(=O)oc2c(CN3CCN(C)CC3)c(O)ccc12	10µM*
COCCC(=O)N1CCCOCCNC(=O)[C@@H]2CCC[C@@H]21	13%
C[S+](=O)([O-])Nc1cccc(Nc2cnc3ccc(-c4ccccc4)nn23)c1	13µM*
COc1cccc(CN2C(=O)OC3(CCN(C(=O)c4ccn(C)n4)CC3)C2(C)c2cccnc2)c1 (stereo not drawn)	i
COc1ccc(-c2nc3cnccn3c2NCCC(=O)O)cc1	-3%
Cc1cc(N2CCCCC2)nc2ccc(NC(=O)/C=C/c3ccccc3OC(C)C)cc12	2.8µM*
CCc1ccc(-c2nc(CSCC(=O)N3CCN(c4ccc(F)cc4)CC3)c(C)o2)cc1	i
N#Cc1ccc(C(=O)Nc2ccc([C@@H](O)[C@H]3COCC(=O)N3CCCc3ccccc3)cc2)cc1	i
CCc1nn(-c2ccc(OC)cc2)c(Oc2ccccc2F)c1CCC(=O)NC(C)C	7.9µM*
Cc1ccc(F)cc1S(=O)(=O)N1CC(c2nc(-c3ccncc3)no2)C1	i
COc1ccc(OC)c(NC(=O)N2CCC(OC3CCN(S(C)(=O)=O)CC3)CC2)c1	-2%
COc1cc2c(cc1OC)C(CNC(=O)c1cccs1)N(C(=O)Nc1ccc(C)cc1)CC2 (stereo not drawn)	-3%
CC(C)CC(=O)Nc1ccc2c(c1)CCC(=O)N2CC(C)C	i
CCn1c2c(c(=O)n1Cc1ccccc1)CCN(C(=O)C1CCC(OC)CC1)C2 (stereo not drawn)	13%[44.1 µM]
CCOc1cccc(C2c3c(oc4ccc(F)cc4c3=O)C(=O)N2CCc2ccc(OC)cc2)c1 (stereo not drawn)	2%
COc1ccc(N2CCN(C(=O)CC3CCCCN(C)C3=O)CC2)cc1 (stereo not drawn)	-20%
O=C(c1cn2c(n1)CNCC2)N1C[C@H](c2ccccc2)[C@@H]2[C@H]1C1CCN2CC1	0%
O=C(c1ccc2c(c1)N(Cc1ccccc1F)C(=O)c1ccccc1S2(=O)=O)N1CCCC1	-12%
Cc1ccc(C(=O)N2CCCC(n3cc(-c4nc(C5CC5)no4)nn3)C2)s1 (stereo not drawn)	-7%
CC(=O)N1CC2(CCCN(Cc3ccc(Cl)cc3)C2)Cc2ccccc21 (stereo not drawn)	-14%
COCC(=O)N1CCCC(c2nc(C3CCOCC3)no2)C1 (stereo not drawn)	-3%
Cc1cc(O)c(C(c2ccccc2)N2CCN(C)CC2)c(=O)n1Cc1ccco1 (stereo not drawn)	50%
SMILES	Pf Dd2 inh
Cc1nc(C)c(CC(=O)NC2CC(c3cc(=O)[nH]cn3)C2)s1 (stereo not drawn)	-4%
Cc1ccc(C(=O)N2CCC(c3nn(Cc4ccccc4)c(=O)[nH]3)CC2)cc1	-8%
O=C(NCc1cccnc1)C1CCN(Cc2cc3ccccc3n2Cc2ccccc2)CC1	11µM*
O=C(c1cccc(C(F)(F)F)c1)N1CCC(c2nn(-c3ccc(Cl)cc3)c(=O)[nH]2)CC1	i
Cc1ccc(C(=O)N2CCC(n3cc(-c4nc(-c5ccccc5)no4)nn3)C2)cc1C (stereo not drawn)	-10%
COc1ccc(-c2ccc3c(c2)C(=O)N2CC[C@H](NC(=O)COCC(=O)O)[C@H]2C(=O)N3)cc1	7%
CCc1nc2c(c(-c3ccc(OC)cc3)n1)CCN(Cc1ccc(C(F)(F)F)cc1)CC2	11µM*
O=C(CCC1CCCN(S(=O)(=O)c2ccccc2F)C1)NC1CCCCC1 (stereo not drawn)	i
CC(=O)Nc1ccc(C(=O)NC[C@@H]2C=C(C)[C@H](CC(=O)NCCN3CCOCC3)C[C@H]2C(C)C)cc1	-18%
CN1CCN(C(=O)Cc2c[nH]c3ncc(-c4cccc(Cl)c4)cc23)CC1	i
COc1ccc(N2CCN(CC(O)COc3ccc(C(C)(C)C)cc3)CC2)cc1 (stereo not drawn)	-6%
COc1ccc2c(c1)C1(CCN(S(=O)(=O)c3ccc4c(c3)CC(=O)N4C)C1)C(=O)N2C (stereo not drawn)	2.5µM*
COc1ccccc1-c1ccc2ncc(Nc3ccccc3)n2n1	7.9µM*
CCOc1ccccc1NC(=O)Cn1c(=O)ccc2cc(S(=O)(=O)N3CCC(C)CC3)ccc21	13µM*

Assay outcomes: PubChem, National Center for Advancing Translational Sciences (NCATS)
